Source: PubChem (National Center for Advancing Translational Sciences (NCATS))
Sampled rows, rich in hits. Any-hit rate of the full collection: about 6%.
ERK AVP inh – qHTS Assay for Inhibitors of the ERK Signaling Pathway using a Homogeneous Screening Assay; AID 995, 2007; 72,000 tested, 0.99% active; HEK293-V1b, vasopressin-stimulated pERK AlphaScreen; Potency, µM (titrated, usually from 57.5 µM), for the others: top-dose activity, negative = inhibition, most hits filed as inhibitors; note: potency is the fitted concentration of half-maximal effect; % is set by controls: 0 for no effect and ±100 for the full control effect; nearly all actives have a fitted effect of over 55% in size
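V1b-HEK293 cells; cpd 30 min 37C; 25 nM vasopressin 5 min; lyse 10 min; AlphaScreen beads 5 hr RT. Normalized to DMSO basal and 25 nM vasopressin; AC50 by Hill fit.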
HEK293 cAMP cs – qHTS Assay for Agonists of the Thyroid Stimulating Hormone Receptor: Activators of Intracellular cAMP Concentrations in Parental HEK 293. parental HEK293 CNG cAMP sensor, membrane potential fluorescence. Potency, µM (top dose mostly 57.1 µM), for the others: top-dose activation, hits mostly activators. 73,000 tested, 2.5% active. AID 938, 2007; note: potency is the fitted concentration of half-maximal effect; % of control where 0% means no effect; nearly all actives have a fitted effect of over 55% in size
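Counterscreen for endogenous-receptor signalling: CNG-channel HEK 293 cells report cAMP rise by membrane depolarization. After 60 min dye equilibration with 100 uM RO 20-1724, compounds incubated 30 min before bottom-read fluorescence at 590 nm.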
TSHR agonist – qHTS Assay for Agonists of the Thyroid Stimulating Hormone Receptor; 73,000 tested, 0.48% active; AID 926, 2007; Thyrotropin receptor (Homo sapiens), P16473; HEK293-CNG-TSHR cells (CNG channel as cAMP sensor), membrane potential dye, cAMP; Potency, µM (top dose mostly 57.1 µM), for the others: at the top dose activation, usual class: activators; active = well fitted activation curve with a large enough effect in the main read-out, with a control signal flat, not every such curve was filed as active; inconclusive = small, poorly fitted or top-dose-only effect, or a change in a side signal; inactive = no such curve, though single readings can be large or run the other way; % of control where 0% means no effect;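 note: the control signal comes from parental cells without the receptor; potency is the fitted concentration of half-maximal effect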
Target sequence (P16473 whole entry, looked up): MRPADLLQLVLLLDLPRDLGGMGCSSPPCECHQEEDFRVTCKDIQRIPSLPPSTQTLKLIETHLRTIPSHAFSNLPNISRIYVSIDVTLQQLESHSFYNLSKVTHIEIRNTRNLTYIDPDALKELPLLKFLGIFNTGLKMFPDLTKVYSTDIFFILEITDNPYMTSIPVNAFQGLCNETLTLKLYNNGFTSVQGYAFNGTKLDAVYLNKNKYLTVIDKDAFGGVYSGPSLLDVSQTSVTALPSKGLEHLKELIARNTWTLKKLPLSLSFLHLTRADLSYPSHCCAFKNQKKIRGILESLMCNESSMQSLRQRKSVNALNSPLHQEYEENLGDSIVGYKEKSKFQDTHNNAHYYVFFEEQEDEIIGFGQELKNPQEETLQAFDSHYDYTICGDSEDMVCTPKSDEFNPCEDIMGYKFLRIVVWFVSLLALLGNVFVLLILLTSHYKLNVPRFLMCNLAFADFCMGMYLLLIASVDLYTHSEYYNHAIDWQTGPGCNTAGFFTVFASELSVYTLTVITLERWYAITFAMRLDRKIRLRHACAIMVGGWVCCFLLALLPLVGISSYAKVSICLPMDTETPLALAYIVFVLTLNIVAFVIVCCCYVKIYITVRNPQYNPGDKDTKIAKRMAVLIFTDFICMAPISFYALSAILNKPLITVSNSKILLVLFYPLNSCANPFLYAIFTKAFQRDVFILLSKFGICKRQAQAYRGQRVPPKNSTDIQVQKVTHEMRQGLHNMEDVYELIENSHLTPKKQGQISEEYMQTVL
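cAMP rise detected as CNG-channel membrane depolarization by fluorescent dye (emission 590 nm), 30 min after compound, following 60 min dye loading containing 100 uM RO 20-1724 at room temperature. Cells: TSHR/CNG HEK 293, with parental CNG HEK 293 as control.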
CRE-bla Fsk – Cell signaling CRE-BLA (Fsk stim); Potency, µM (titrated, usually from 38.2 µM), for inactives: at the top dose activity change, negative = inhibition, usual class: activators; CHO CRE-bla reporter (cAMP response element driving beta-lactamase), forskolin EC10, beta-lactamase ratio; AID 662, 2007; 71,000 tested, 2.5% active; active = well fitted activation curve with a large enough effect in the signal ratio, with a control signal flat, not every such curve was filed as active; inconclusive = small, poorly fitted or top-dose-only effect, or effect the other way, or a change in a side signal; the % refers to the signal ratio; note: potency is the fitted concentration of half-maximal effect; % of control where 0% means no effect
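Forskolin analogue NKH 477 at EC10 stimulated CRE-driven beta-lactamase in CHO cells alongside compound dilution series. Beta-lactamase was measured with CCF4, excitation 405 nm, emission ratio 460/530 nm.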
parental cAMP – Confirmation Concentration-Response Assay for Agonists of the Thyroid Stimulating Hormone Receptor: Activators of Intracellular cAMP Concentrations in Parental HEK 293. 150 tested, under 10 active. shares compounds with TSHR agonist. activity change, negative = inhibition, % at 32.9 µM. parental HEK293 CNG biosensor, cAMP membrane potential fluorescence
The depositor's hits bear a star; ? = inconclusive; / = not tested or not shown; [ ] = dose if it differs, or a comment. Unless noted, calls come from the whole dose curve; as a rule, active = well fitted curve in the direction sought with a large enough effect; inconclusive = small, poorly fitted or top-dose-only effect, or another doubt; inactive = no such curve, though single readings can be large; an effect the other way counts as inactive or inconclusive.

SMILES	ERK AVP inh	HEK293 cAMP cs	TSHR agonist	CRE-bla Fsk	parental cAMP
CN1CCN(c2ncc3nc(-c4ccc(Cl)cc4)c(=O)n(CCC#N)c3n2)CC1	15%	?	?	?	/
Cc1nn(C)c(C)c1CN(C)C(=O)c1cc2nc(-c3ccco3)cc(C(F)(F)F)n2n1	27%	?	?	?	/
Cc1cc(C)nc(Sc2nc(C)nc3c2oc2ccccc23)n1	-22%	3%	12%	2%	/
COc1ccccc1-c1ccc2ncnc(NCCNC(C)=O)c2c1	18%	?	?	3%	/
CC[C@]12CCCN3CCc4c(n(c5ccccc45)C(=O)C1)[C@H]32	-8%	/	/	/	/
O=C(c1cc(-c2cccs2)on1)N1CCCc2ccccc21	4%	?	?	-16%	?
CCc1nc(N)c(C#N)c(-c2ccc(OC)c(OC)c2)c1C	-9%	12%	9%	?	/
CCOc1ccc(N(C(C)C(=O)Nc2ccc(OC)cc2)S(C)(=O)=O)cc1 (centres undefined)	-5%	-3%[11.4 µM]	4%[11.4 µM]	-17%[7.6 µM]	-4[25.6 µM]
CC(C)c1nnc(NC(=O)CCC(=O)NCc2ccc3c(c2)OCO3)s1	-20%	-6%	3%	6%	15[25.6 µM]
COc1ccc(C(C(=O)NC2CCCC2)N(CCN(C)C)C(=O)c2snc(C(N)=O)c2N)cc1 (centres undefined)	-15%	19%	6%	?	/
Cc1ccccc1OC1C=CC(c2ccccc2)OC1CO (centres undefined)	31%[11.5 µM]	-1%[11.4 µM]	-2%[11.4 µM]	/	/
COc1ccc(S(=O)(=O)N(C)CC(=O)N2CCCCCC2)cc1OC	-24%	6%	1%	?	-44[25.6 µM]
CC[C@H]1C2=C3C(CC[C@H]4C(OCc5ccc(F)cc5C(F)(F)F)OC[C@](C)([C@@H]34)N(C(=O)OC(C)(C)C)C2)C(COC(C)=O)C1COC(C)=O (some centres undefined)	20%	23%	24%	?	/
CN(C)CN1CSC(=S)N(CN(C)C)C1	-8%[11.5 µM]	2%[11.4 µM]	-5%[11.4 µM]	6%[7.6 µM]	/
Cc1ccc(-c2nnn(CC(=O)N(c3ccccc3)C(C(=O)NC3CCCC3)c3ccco3)n2)o1 (centres undefined)	-1%	15%	-4%	-1%	/
CCN(CC)S(=O)(=O)c1ccc(Cl)c(C(=O)NC2CCCC2)c1	0%	51%	/	4%	?
COC(=O)CNC(=O)C12CC3(C)CC(C)(CC(C)(C3)C1)C2	9%	5%	13µM*	2%	8
COc1ccccc1-c1noc(-c2ccncc2)n1	-22%	8%	3%	16%	/
COC(=O)N1CCC2(CCCN(C(=O)Nc3ccccc3)C2)CC1	-9%	5%	3%	-3%	/
COc1cc(OC)cc(C(=O)N2c3ccc(F)cc3CCC2C)c1 (centres undefined)	3%	30%	13µM*	8%	12
Cn1c(=O)[nH]c(=O)c2c1nc(N1CCCCCC1)n2CCCSc1nc2ccccc2o1	-29%	-3%	4%	?	13[25.6 µM]
COc1ccc(-c2cc(C(F)(F)F)nc(SCCC(=O)N3CCOCC3)n2)cc1	24%	23%	20µM*	20%	13
COCCNC(=O)C(c1ccccc1)N(Cc1cccs1)C(=O)Cn1nnc2ccccc21 (centres undefined)	-12%	30%	13µM*	-9%	7
N#CC1=C(N)Oc2n[nH]c(-c3ccccc3)c2C1c1cccnc1 (centres undefined)	24%	6%	12%[11.4 µM]	9%	/
CSCC[C@@H]1NC(=O)C/C=C\[C@@H](C)COC(=O)[C@H](C)COC1=O	5%[11.5 µM]	0%[11.4 µM]	-6%[11.4 µM]	/	/
SMILES	ERK AVP inh	HEK293 cAMP cs	TSHR agonist	CRE-bla Fsk	parental cAMP
COc1ccccc1-c1nnc(Nc2nc3c(OC)cccc3s2)o1	12%	11%	9%	?	/
c1cncc(CNc2ncncc2-c2ccc3c(c2)OCO3)c1	-23%	?	?	1%	/
CSc1nc(N2CCOCC2)c2c3c(sc2n1)CCC3	?	25%	14%	?	/
C[N+](C)(N)Cc1nc(-c2ccc(Cl)cc2)no1	1%[11.5 µM]	7%[11.4 µM]	3%[11.4 µM]	-4%[7.6 µM]	/
NC(=O)c1nsc(C(=O)N(CC(=O)NCc2ccc3c(c2)OCO3)C2CCCCC2)c1N	-11%	18%	2µM*	-8%	9
Cc1ccc(-n2ncc3c(=O)[nH]c(SCC(=O)N4CCN(c5ccccc5)CC4)nc32)cc1	11%	?	?	?	/
O=C(NCCCCN1CCCC1)c1ccc(Cc2nc3ccccc3[nH]2)cc1	/	11%	-4%	/	/
CC1=CCC2C(=O)N(c3ccc(Br)cc3C)C(=O)C2C1 (centres undefined)	-19%	3%	25µM*	-15%	-2
c1ccc(CC2=NCCN2)cc1	14%	?	?	6%[17.1 µM]	/
COC(=O)C1=C(C)OC(N)=C(C#N)C1C1CCCCC1 (centres undefined)	-1%	25%	13µM*	-29%	16
CO[C@@H]1COC(=O)[C@H](C)NC(=O)C/C=C\[C@@H](C)[C@@H](NS(=O)(=O)c2ccc(C)cc2)COC(=O)C/C=C\[C@@H]1C	26%[11.5 µM]	-1%[11.4 µM]	16%[11.4 µM]	/	/
Cc1cc(C)c(C)c(S(=O)(=O)NCCC(=O)O)c1C	/	-7%	-4%	/	/
Cc1nn(C)c(C)c1S(=O)(=O)N(CC(=O)Nc1ccccn1)c1ccc(C(C)C)cc1	-19%	17%	10µM*	-16%	-9
Cc1cc(Cl)c(S(=O)(=O)Nc2ccc3c(c2)OCO3)cc1OCC(N)=O	-20%	20%	13µM*	-3%	-8
O=C(CSc1nc2scc(-c3ccco3)c2c(=O)n1-c1ccccc1)N1CCOCC1	?	23%	16µM*	2%	7
COC(=O)C1=C(C)NC(C)=C(C(=O)OC)C1c1ccc(OC(=O)c2ccco2)cc1	10%	9%	20µM*	-17%	-9
O=C(NC1CCCCC1)c1cc2nc(-c3ccco3)cc(C(F)(F)F)n2n1	-10%	-3%	11%	10%	/
COc1ccccc1NC(=O)CN1CCC(n2nnc3cc(F)ccc32)CC1	6%	20%	15%	?	/
N#C/C(=C\Nc1ccccn1)C(=O)c1ccco1	-6%[11.5 µM]	1%[11.4 µM]	0%[11.4 µM]	-4%[7.6 µM]	/
C=C(C)CN(CC#N)CC(=C)C	19%[11.5 µM]	-2%[11.4 µM]	3%[11.4 µM]	4%[7.6 µM]	/
O=C(NCc1ccco1)c1cc(-c2ccccc2)c(N2CCOCC2)s1	10%	0%	-7%	?	-62[25.6 µM]
Cc1cccc(OCC(=O)OCC(=O)c2c(N)n(C)c(=O)n(C)c2=O)c1	-21%	0%	13µM*	5%	4
COC(=O)[C@@H]1C[C@H]1[C@@H](N)c1ccccc1	?	20%	/	2%	/
